Experimental data published in PubChem BioAssay (NCATS).
Inconclusive results are not listed. The source made the active and inactive calls. Calls come from the whole dose curve; as a rule, active = well fitted cell-killing curve with a large enough effect; inconclusive = small, poorly fitted or top-dose-only effect, or effect the other way; inactive = no such curve, though single readings can be large or run the other way. Positions of bridges follow the written chain, without caps; N, C: chain ends. Non-standard residues stand in square brackets, D forms with d. Residues, ends and D or L forms follow the SMILES beside them. ξ: configuration not given here. *: point of attachment. Octanoyl(6-Me) = CCC(C)CCCCC(=O)*; ξThr(3R) = C[C@@H](O)C(N)C(=O)O; dDab = NCC[C@@H](N)C(=O)O; Dab = NCC[C@H](N)C(=O)O; Cbz = O=C(OCc1ccccc1)*

Legend:
[1] = Quantitative High-Throughput drug screen in 47 multiple myeloma cell lines against the NCATS MIPE library collection: FR4_PLB cell viability assay (AID 1918924; note: nearly all actives have a fitted effect of over 35% in size)
Outline: (§1)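 qHTS of the MIPE 4.0 collection: 500 myeloma cells/well, 48 h drug exposure at 37C in 5% CO2, then CellTiter-Glo for 5 min at room temperature before luminescence reading.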

[2] = Quantitative High-Throughput drug screen in 47 multiple myeloma cell lines against the NCATS MIPE library collection: Delta47_JCRB cell viability assay (AID 1918925; note: nearly all actives have a fitted effect of over 45% in size)
Outline: (§2)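 Inhibition of cell viability is measured here. Each line was plated at 500 cells per well, treated with MIPE 4.0 drugs, kept 48 hours at 37C, then assayed for ATP content by CellTiter-Glo luminescence.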

[3] = Quantitative High-Throughput drug screen in 47 multiple myeloma cell lines against the NCATS MIPE library collection: EJM_DSMZ cell viability assay (AID 1918926; note: nearly all actives have a fitted effect of over 30% in size)
Outline: as §2

[4] = Quantitative High-Throughput drug screen in 47 multiple myeloma cell lines against the NCATS MIPE library collection: AMO1_DSMZ cell viability assay (AID 1918927; note: nearly all actives have a fitted effect of over 30% in size)
Outline: as §2

[5] = Quantitative High-Throughput drug screen in 47 multiple myeloma cell lines against the NCATS MIPE library collection: ARP1_JJKsccF8 cell viability assay (AID 1918928; note: nearly all actives have a fitted effect of over 40% in size)
Outline: (§3)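 500 cells/well; MIPE 4.0 library pinned in; 48 h, 37 °C, 5% CO2; CellTiter-Glo ATP luminescence. Controls: DMSO = 100% viability, medium only = 0%.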

[6] = Quantitative High-Throughput drug screen in 47 multiple myeloma cell lines against the NCATS MIPE library collection: ARD_JJKsccE7 cell viability assay (AID 1918929)
Outline: as §2

[7] = Quantitative High-Throughput drug screen in 47 multiple myeloma cell lines against the NCATS MIPE library collection: Karpas620_DSMZ cell viability assay (AID 1918959); note: nearly all actives have a fitted effect of over 30% in size
Outline: as §1

[8] = Quantitative High-Throughput drug screen in 47 multiple myeloma cell lines against the NCATS MIPE library collection: KMM1_JCRB cell viability assay (AID 1918960); note: nearly all actives have a fitted effect of over 30% in size
Outline: as §3

[9] = Quantitative High-Throughput drug screen in 47 multiple myeloma cell lines against the NCATS MIPE library collection: Karpas417_ECACC cell viability assay (AID 1918961); conditions: Karpas417 myeloma viability, CellTiter-Glo ATP luminescence, 48 h; viability (% of DMSO): at 45.8 µM (top of the series)
Outline: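 Luminescent ATP measurement with CellTiter-Glo gives viability, scaled between DMSO-only wells (100%) and media-only wells (0%). Cells, 500 per well, faced library compounds for 48 hours at 37C.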

Measured: Potency
Potency is the fitted concentration of half-maximal effect.

COC[C@H](NC(=O)c1cnc(C)s1)C(=O)N[C@@H](COC)C(=O)N[C@@H](Cc1ccccc1)C(=O)[C@@]1(C)CO1
active: [1] 0.0469 µM | [2] 0.0372 µM | [3] 0.166 µM | [4] 0.0264 µM | [5] 0.0743 µM | [6] 0.0526 µM | [7] 0.0469 µM | [8] 0.0332 µM

CC(C)C[C@@H](C=O)NC(=O)[C@H](CC(C)C)NC(=O)[C@H](CC(C)C)NC(=O)OCc1ccccc1 (Cbz-Leu-Leu-Leu-aldehyde)
active: [1] 0.59 µM | [2] 0.105 µM | [3] 0.833 µM | [4] 0.105 µM | [5] 0.332 µM | [6] 0.105 µM | [7] 0.148 µM | [8] 0.0833 µM

CN(C)c1ccc2cc(C(=O)N[C@@H](CCCN=C(N)CCl)C(=O)NCc3ccccc3)ccc2c1
active: [1] 11.8 µM | [2] 18.7 µM | [3] 1.32 µM | [4] 1.66 µM | [5] 18.7 µM | [6] 4.18 µM | [7] 5.9 µM | [8] 1.32 µM

COc1ccc(C(C)=O)c(O)c1
not listed: [9]
inactive: all other assays above

COc1cc2c(cc1OC)[C@@H]1C(=O)c3ccc4c(c3O[C@@H]1CO2)C=CC(C)(C)O4
active: [1] 4.18 µM | [2] 0.0105 µM | [3] 8.33 µM | [4] 0.0935 µM | [5] 0.059 µM | [6] 0.0235 µM | [7] 0.0332 µM | [8] 0.526 µM

C[C@@H]1[C@H](C)CC[C@]2(C(=O)O)CC[C@]3(C)C(=CC[C@@H]4[C@@]5(C)C[C@@H](O)[C@H](O)[C@@](C)(CO)[C@H]5CC[C@]43C)[C@@H]12
not listed: [9]
inactive: all other assays above

CCc1ccc(C(=O)Nc2cc(CN3CCN(C)CC3)cc(C(F)(F)F)c2)cc1C#Cc1cnc2ccnn2c1
active: [1] 11.8 µM | [2] 13.2 µM | [3] 16.6 µM | [4] 4.69 µM | [5] 5.9 µM | [6] 8.33 µM | [7] 5.26 µM | [8] 6.62 µM

O=C(O)C[C@H](O)C[C@H](O)C=Cc1c(C2CC2)nc2ccccc2c1-c1ccc(F)cc1
active: [1] 10.5 µM | [2] 8.33 µM | [4] 9.35 µM | [5] 13.2 µM | [6] 4.18 µM
inactive: [3]

CN[C@H]1[C@@H](O)[C@@H]2O[C@@H]3O[C@H](C)CC(=O)[C@]3(O)O[C@@H]2[C@@H](NC)[C@H]1O
active: [1] 1.66 µM | [2] 1.18 µM | [3] 0.166 µM | [4] 0.418 µM | [5] 1.32 µM | [6] 0.469 µM | [7] 0.743 µM | [8] 0.372 µM | [9] 0.469 µM

C[C@@]12C(=O)OC(=O)[C@@]1(C)C1CCC2O1
active: [1] 1.48 µM | [2] 0.935 µM | [3] 2.64 µM | [4] 1.32 µM | [5] 0.833 µM | [6] 1.66 µM | [7] 2.96 µM | [8] 0.743 µM | [9] 2.96 µM

NC(=O)Nc1sc(-c2ccc(F)cc2)cc1C(N)=O
active: [1] 2.35 µM | [2] 0.187 µM | [3] 1.87 µM | [4] 0.132 µM | [5] 2.96 µM | [6] 0.296 µM | [7] 1.48 µM | [9] 0.0743 µM

Cc1cnc(Nc2ccc(N3CCN(C)CC3)cc2)nc1Nc1cccc(S(=O)(=O)NC(C)(C)C)c1
active: [1] 16.6 µM | [2] 1.48 µM | [3] 3.32 µM | [4] 1.18 µM | [5] 3.72 µM | [6] 0.59 µM | [7] 3.72 µM | [8] 1.66 µM | [9] 0.372 µM

CC(C)(O)Cn1c(NC(=O)c2ccc(-c3cn[nH]c3)s2)nc2cc(CN3CCOCC3)ccc21
active: [1] 0.743 µM | [2] 0.833 µM | [3] 1.05 µM | [4] 0.469 µM | [5] 1.18 µM | [6] 0.469 µM | [7] 0.662 µM | [8] 0.743 µM | [9] 0.118 µM

COc1cc([C@@H]2c3cc4c(cc3[C@@H](O[C@@H]3O[C@@H]5CO[C@@H](c6cccs6)O[C@@H]5[C@H](O)[C@@H]3O)[C@H]3COC(=O)[C@H]23)OCO4)cc(OC)c1O
active: [1] 16.6 µM | [2] 0.935 µM | [3] 2.35 µM | [4] 0.59 µM | [5] 0.209 µM | [7] 2.96 µM | [8] 0.743 µM

CC(C=CC1=C(C)CCCC1(C)C)=CC=CC(C)=CC(=O)Nc1ccc(O)cc1
active: [1] 9.59 µM | [2] 3.82 µM | [3] 8.55 µM | [4] 3.4 µM | [5] 19.1 µM | [6] 8.55 µM | [7] 6.05 µM | [9] 4.29 µM

NC[C@H]1O[C@H](O[C@H]2[C@@H](O)[C@@H](O[C@H]3O[C@H](CO)[C@@H](O)[C@H](N)[C@@H]3O)[C@H](N)C[C@@H]2N)[C@H](N)C[C@H]1O
not listed: [6] | [9]
inactive: all other assays above

Cn1cc(C2=C(c3c4n(c5ccccc35)CCC(CN)C4)C(=O)NC2=O)c2ccccc21 (configuration not stated)
active: [1] 18.7 µM | [2] 5.26 µM | [3] 9.35 µM | [4] 10.5 µM | [5] 18.7 µM | [6] 7.43 µM | [7] 9.35 µM | [8] 13.2 µM | [9] 9.35 µM

CC(=O)NCC(=O)N1[C@H]2CC[C@H]1c1cc(Nc3ncc(C(F)(F)F)c(NC4CCC4)n3)ccc12
active: [1] 9.35 µM | [2] 0.662 µM | [3] 7.43 µM | [4] 0.235 µM | [5] 4.69 µM | [6] 1.66 µM | [7] 1.32 µM | [8] 3.72 µM | [9] 0.118 µM

CC(=O)SCC(Cc1ccccc1)C(=O)NCC(=O)OCc1ccccc1 (configuration not stated)
active: [1] 18.7 µM | [2] 1.05 µM | [3] 14.8 µM | [4] 3.72 µM | [5] 2.35 µM | [7] 1.66 µM | [8] 3.32 µM

COc1cccc2c1C(=O)c1c(O)c3c(c(O)c1C2=O)C[C@@](O)(C(C)=O)C[C@H]3O[C@H]1C[C@H](N)[C@H](O)[C@H](C)O1
active: [1] 0.132 µM | [2] 0.0418 µM | [3] 0.105 µM | [4] 0.118 µM | [5] 0.059 µM | [6] 0.235 µM | [7] 0.0662 µM | [8] 0.0743 µM | [9] 0.0469 µM

NC(=NCCCCCCN=C(N)N=C(N)Nc1ccc(Cl)cc1)N=C(N)Nc1ccc(Cl)cc1
active: [1] 16.6 µM | [2] 2.64 µM | [3] 2.64 µM | [4] 23.5 µM | [5] 8.33 µM | [7] 18.7 µM | [8] 18.7 µM

O=C(CN1C(=O)C2(CCCC2)NC[C@H]1c1cc(F)cc(F)c1)Nc1ccc2c(c1)C[C@@]1(C2)C(=O)Nc2ncccc21
not listed: [8]
inactive: all other assays above

CCC(C)CCCCC(=O)N[C@@H](CCN)C(=O)NC(C(=O)N[C@H](CCN)C(=O)N[C@@H]1CCNC(=O)C([C@@H](C)O)NC(=O)[C@@H](CCN)NC(=O)[C@@H](CCN)NC(=O)[C@@H](CC(C)C)NC(=O)[C@H](Cc2ccccc2)NC(=O)[C@H](CCN)NC1=O)[C@@H](C)O (stereo partly drawn) ({Octanoyl(6-Me)}-[Dab][ξThr(3R)][dDab][dDab][Dab]F[dL][dDab][dDab][ξThr(3R)]; lactam 4-C)
not listed: [6] | [9]
inactive: all other assays above

Oc1ccc(-c2ccc(-c3cc(Nc4cccc(CNC5CC5)c4)n[nH]3)cc2)c(O)c1
active: [1] 0.935 µM | [2] 0.469 µM | [3] 0.935 µM | [4] 1.32 µM | [5] 4.18 µM | [6] 1.18 µM | [7] 1.18 µM | [9] 0.833 µM
